SMILES strings stand for the structures. Results filed as inconclusive are left out. Values without a mark were called inactive. The source made the active and inactive calls. The call rests on the fitted dose curve; in most records, active means well fitted cell-killing curve with a large enough effect; inconclusive means small, poorly fitted or top-dose-only effect, or effect the other way; inactive means no such curve, though single readings can be large or run the other way.

Results on 33 compounds are retold here after PubChem BioAssay AID1345085 (National Center for Advancing Translational Sciences (NCATS), 2018).
On the % scale 0 is the no-effect control and ±100 the full control effect; potency means the concentration at half of the fitted maximal effect.

The assay has as its system C33A. Kind of assay: Confirmatory qHTS for gynecologic anti-cancer compounds from libraries of approved drugs and bioactive compounds. Further: nearly all actives have a fitted effect of over 55% in size. The conditions noted are these: gynecologic cancer cell panel viability, ATPlite luminescence, 48 h; series mostly up to 57.6 µM; activity change, negative = viability loss: at the top concentration. The method in brief: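 IC50 values derive from an ATPlite ATP-content luminescence assay following 48 h treatment at 37 C. Each compound ran as an 11-concentration, threefold series (57.5 uM to 0.977 nM); HEK 293T served as control line for selectivity index.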
(In general: In qHTS, concentration-response curves come from the screen itself.)
As to `CN(C)C1CCN(C(=O)c2ccc(NC(=O)Nc3nc(N4CCOCC4)nc(N4CCOCC4)n3)cc2)CC1`, the Potency is 0.172 µM (active). On to `CN(c1nccc(=O)[nH]1)C1CCN(c2nc3ccccc3n2Cc2ccc(F)cc2)CC1`, for which the “activity change, negative = viability loss” value is 15.2%.

As to `COC(C(=O)N1Cc2[nH]nc(NC(=O)c3ccc(N4CCN(C)CC4)cc3)c2C1)c1ccccc1` (stereo not drawn), the “activity change, negative = viability loss” value was 1.61%. Take `Cc1cc(Nc2cc(N3CCN(C)CC3)nc(/C=C/c3ccccc3)n2)n[nH]1`: the Potency is 21.7 µM (active). As for `CC(C)Nc1cc(-c2c[nH]c(C(=O)N[C@H](CO)c3cccc(Cl)c3)c2)c(Cl)cn1`, the “activity change, negative = viability loss” value was -12.1%. On to `COc1cc(N2CCC(N3CCN(C)CC3)CC2)ccc1Nc1ncc(Cl)c(Nc2ccccc2S(=O)(=O)C(C)C)n1`, for which the Potency is 27.3 µM (active). For the compound `COc1ccccc1N1CCN(CC(O)COc2cccc3ccccc23)CC1` (stereo not drawn), the “activity change, negative = viability loss” value is -21.7%. `COc1ccc2cc3[n+](cc2c1OC)CCc1cc2c(cc1-3)OCO2`: the “activity change, negative = viability loss” value was -16%. Turning to `COc1cc(F)c(F)c(Nc2ccc(I)cc2F)c1NS(=O)(=O)C1(CC(O)CO)CC1` (stereo not drawn), the “activity change, negative = viability loss” value is 1.44%.

`O=C(O)C1(Cc2cccc(Nc3nccs3)n2)CCC(Oc2cccc(Cl)c2F)CC1` (stereo not drawn): the “activity change, negative = viability loss” value was 3.54%. For `Cc1ccccc1C(OCCN(C)C)c1ccccc1` (stereo not drawn), the “activity change, negative = viability loss” value is 0.202%.

In the case of `CC[C@]1(O)C[C@H]2CN(CCc3c([nH]c4ccccc34)[C@@](C(=O)OC)(c3cc4c(cc3OC)N(C=O)[C@H]3[C@@](O)(C(=O)OC)[C@H](OC(C)=O)[C@]5(CC)C=CCN6CC[C@]43[C@@H]65)C2)C1`, the Potency was 0.306 µM (active). Take `CCN1CCN(Cc2ccc(Nc3ncc(F)c(-c4cc(F)c5nc(C)n(C(C)C)c5c4)n3)nc2)CC1`: the “activity change, negative = viability loss” value was -25.7%.

For `O=c1cc(CN2CCOCC2)occ1OCCCCCSc1ccnc2cc(C(F)(F)F)ccc12`, the “activity change, negative = viability loss” value was -17.5%. Consider `Cc1cnc(Nc2cccc(CN3CCOCC3)c2)nc1Nc1cccc(S(=O)(=O)NC(C)(C)C)c1`, for which the Potency was 24.3 µM (active). The same measure, in the same setting: the figure for `Nc1ccccc1NC(=O)c1ccc(CNC(=O)OCc2cccnc2)cc1` is 5.44 µM (active). For the compound `CCC1=CC2CN(C1)Cc1c([nH]c3ccccc13)[C@@](C(=O)OC)(c1cc3c(cc1OC)N(C)[C@H]1[C@@](O)(C(=O)OC)[C@H](OC(C)=O)[C@]4(CC)C=CCN5CC[C@]31[C@@H]54)C2` (stereo partly drawn), the Potency is 0.211 µM (active). With `CN(C)/N=N/c1nc[nH]c1C(N)=O`, the “activity change, negative = viability loss” value is 0.0357%. Regarding `CC1(C)[C@@H](O)CC[C@]2(C)[C@H]3C(=O)C=C4[C@@H]5C[C@@](C)(C(=O)O)CC[C@]5(C)CC[C@@]4(C)[C@]3(C)CC[C@@H]12`, the “activity change, negative = viability loss” value was 8.69%.

`CN1C2CCC1CC(OC(=O)[C@H](CO)c1ccccc1)C2` (stereo partly drawn): the “activity change, negative = viability loss” value is 1.35%.

`Cc1cncc2cccc(S(=O)(=O)N3CCCN(C(=O)CN)C[C@@H]3C)c12`: the “activity change, negative = viability loss” value was 8.41%.

For the compound `Nc1ccc(-c2ccc3ncc4ccc(=O)n(-c5cccc(C(F)(F)F)c5)c4c3c2)cn1`, the Potency was 0.172 µM (active).

Turning to `Cc1nc(N)nc(N)c1-c1ccc(Cl)c(Cl)c1`, the Potency was 0.172 µM (active). With `C[C@]12CCC(=O)C=C1[C@@H]1C[C@@H]1[C@H]1[C@@H]3[C@@H]4C[C@@H]4[C@@]4(CCC(=O)O4)[C@@]3(C)CC[C@@H]12`, the “activity change, negative = viability loss” value is -12.5%. Regarding `Nc1ncnc2c1ncn2[C@@H]1O[C@H](CO)C[C@H]1O`, the “activity change, negative = viability loss” value is 19.3%. As for `CCc1cccc(CC)c1NC(=O)N1Cc2[nH]nc(NC(=O)c3ccc(N4CCN(C)CC4)cc3)c2C1`, the “activity change, negative = viability loss” value is 8.99%. Same read-out and setting: the figure for `CC(C)Oc1ccc(C(=O)NC(CNC(=O)CN(C)C)Cc2ccc(-c3cn4cccc(C(C)O)c4n3)cc2)cc1Cl` (stereo not drawn) is -17.7%. Turning to `Cn1c(=O)c(F)c(Nc2ccc(I)cc2F)c2c(=O)n(CC(O)CO)cnc21` (stereo not drawn), the “activity change, negative = viability loss” value is -20.6%. For the compound `O=C(c1ccc(F)c(F)c1Nc1ccc(I)cc1F)N1CC(O)([C@@H]2CCCCN2)C1`, the Potency is 27.3 µM (active).

As to `COc1cc2c(Oc3ccc(-c4cnc(Nc5ccc(F)cc5)n(C)c4=O)cc3F)ccnc2cc1OCCCN1CCOCC1`, the “activity change, negative = viability loss” value is -4.7%.

For `COc1cc2c(NC3CCN(C(C)C)CC3)nc(C3CCCCC3)nc2cc1OCCCN1CCCC1`, the Potency is 15.3 µM (active). As for `CC(C)[C@@H](CS(=O)(=O)C(C)C)N1C(=O)[C@@](C)(CC(=O)O)C[C@H](c2cccc(Cl)c2)[C@H]1c1ccc(Cl)cc1`, the “activity change, negative = viability loss” value is 0.0552%. `O=C(CCCCCCNC(=O)c1cnc(N(c2ccccc2)c2ccccc2)nc1)NO`: the Potency was 10.9 µM (active).
